{"source": "PubChem BioAssay (NCATS)", "note": "Values without a mark were called inactive. The call rests on the fitted dose curve; in most records, active means well fitted inhibition curve with a large enough effect; inconclusive means small, poorly fitted or top-dose-only effect; inactive means flat fitted curve, though single readings scatter.", "data": [{"biological_target": "DNA dC->dU-editing enzyme APOBEC-3G (Homo sapiens) (UniProt Q9HC16)", "sequence (Q9HC16 whole entry, looked up)": "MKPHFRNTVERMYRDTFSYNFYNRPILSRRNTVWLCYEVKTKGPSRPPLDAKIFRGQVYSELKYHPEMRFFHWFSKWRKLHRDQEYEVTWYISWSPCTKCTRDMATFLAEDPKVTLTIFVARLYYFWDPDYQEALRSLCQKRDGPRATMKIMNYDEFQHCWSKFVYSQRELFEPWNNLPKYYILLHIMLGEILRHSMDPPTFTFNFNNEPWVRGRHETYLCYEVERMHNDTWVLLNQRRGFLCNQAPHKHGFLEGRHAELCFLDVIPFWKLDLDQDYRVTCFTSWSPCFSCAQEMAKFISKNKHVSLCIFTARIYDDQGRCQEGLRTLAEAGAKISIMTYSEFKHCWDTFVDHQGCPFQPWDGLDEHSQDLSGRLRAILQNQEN", "assay": "qHTS for inhibitors of Vif-A3G interactions: Validation (AID 588379); further: 0% is about no effect", "settings": "Vif-A3G protein interaction assay; series mostly up to 46.1 µM; activity change, negative = inhibition: at the top concentration", "from_the_text": "The recent discovery and characterization of host restriction factors, which provide a potent defense to invading retroviruses, has provided new targets for antiviral drug development. APOBEC3G (A3G) and APOBEC3F (A3F) are potent cytidine deaminases that block HIV-1 replication; HIV-1 expresses the Vif protein, which counteracts A3G and A3F by binding to them and inducing their proteasomal degradation.\nThe Vif-A3G and Vif-A3F interactions provide two potential targets for development of small molecules which can interfere with the ability of Vif to degrade A3G or A3F. […] To identify inhibitors that can interfere with Vif mediated degradation of A3G and A3F, we have developed Hela cell lines that stably express A3G or A3F tagged with eYFP at the C-terminal end (A3G-eYFP or A3F-eYFP, respectively) and Vif. In the absence of an inhibitor, Vif induces degradation of A3G-eYFP and A3F-eYFP, and the cells are not fluorescent. In the presence of an inhibitor, it is expected that Vif will be unable to degrade A3G-eYFP and/or A3F-eYFP, resulting in an increase in yellow fluorescence. In this assays Vif A3G was screened against the Molecular Library Small Molecile Repository (MLSMR).\nNIH Chemical Genomics Center [NCGC]\nNIH Molecular Libraries Probe Centers Network [MLPCN]\nAssay Submitter (PI): Vinay Pathak, National Cancer Institute\n5 uL of 700 cells/well of A3G-YFP cells are dispensed into black, clear bottom plates. The plates are incubated overnight at 37 deg C. 23 nL of compounds are added by pintool. The plates are incubated overnight at 37 deg C and then read on the TTP Acumen (Ex 488/ Em 500-530).", "units": {"activity change, negative = inhibition": "%"}, "values": [{"smiles": "Cc1cccc(C#Cc2ccccc2)n1", "activity change, negative = inhibition": -0.473}, {"smiles": "CC(=O)Nc1ccc(O)cc1", "activity change, negative = inhibition": -0.682}, {"smiles": "CCN(CC)CCOc1ccc(Cc2ccccc2)cc1", "activity change, negative = inhibition": -1.73}, {"smiles": "O=C(NCCO[N+](=O)[O-])c1cccnc1", "activity change, negative = inhibition": -6.62}, {"smiles": "O=C(CCc1ccc(O)cc1)c1c(O)cc(O)cc1O", "activity change, negative = inhibition": -3.48}, {"smiles": "O=C1c2ccccc2-c2n[nH]c3cccc1c23", "activity change, negative = inhibition": -3.75}, {"smiles": "COc1c2occc2cc2ccc(=O)oc12", "activity change, negative = inhibition": -3.24}, {"smiles": "O=C1NC(=O)C(c2ccccc2[N+](=O)[O-])=C1Nc1ccc(O)c(Cl)c1", "activity change, negative = inhibition": -4.1}, {"smiles": "CCOC(=O)C1=C(O)C(=O)N(Cc2ccccc2)C1", "activity change, negative = inhibition": -0.731}, {"smiles": "CNC[C@H](O)c1ccc(O)c(O)c1", "activity change, negative = inhibition": 3.29}, {"smiles": "CC1(C)NC(=O)N(c2ccc([N+](=O)[O-])c(C(F)(F)F)c2)C1=O", "activity change, negative = inhibition": 3.31}, {"smiles": "COC(=O)C1=C(C)NC(C)=C(C(=O)OC(C)C)C1c1cccc2nonc12", "note": "(stereo not given)", "activity change, negative = inhibition": -0.41}, {"smiles": "O=c1c(O)c(-c2cc(O)c(O)c(O)c2)oc2cc(O)cc(O)c12", "activity change, negative = inhibition": -0.513}, {"smiles": "NCCCCNCCCN", "activity change, negative = inhibition": -5.67}, {"smiles": "O=c1cc(N2CCOCC2)oc2c(-c3ccccc3)cccc12", "activity change, negative = inhibition": -4.53}, {"smiles": "CC(C)c1ccc2c(c1)c(SC(C)(C)C)c(CC(C)(C)C(=O)O)n2Cc1ccc(Cl)cc1", "activity change, negative = inhibition": -2.56}, {"smiles": "CC(=O)N1CCN(c2ccc(OC[C@H]3CO[C@](Cn4ccnc4)(c4ccc(Cl)cc4Cl)O3)cc2)CC1", "activity change, negative = inhibition": -4.14}, {"smiles": "O=C1c2c(O)cc(O)cc2OC(c2ccc(O)c(O)c2)C1O", "note": "(stereo not given)", "activity change, negative = inhibition": 2.38}, {"smiles": "O=c1c(O)c(-c2ccc(O)cc2O)oc2cc(O)cc(O)c12", "activity change, negative = inhibition": 0.309}, {"smiles": "OC(CN1CCN(c2cccc(Cl)c2)CC1)C(c1ccccc1)c1ccccc1", "note": "(stereo not given)", "activity change, negative = inhibition": -0.727}]}]}
